Each structure is given as a SMILES string. Results filed as inconclusive are left out. A number with no mark means an inactive call. The source made the active and inactive calls. Calls follow the shape of the dose curve; as a rule, active = well fitted curve in the direction sought with a large enough effect; inconclusive = small, poorly fitted or top-dose-only effect, or another doubt; inactive = no such curve, though single readings can be large; an effect the other way counts as inactive or inconclusive.

The source of these data is PubChem BioAssay (NCATS).

The subject of experiment [1] is Zika virus NS2B-NS3 protease (linked construct). The experiment can be described thus: Primary screen NINDS Rhodamine qHTS for Zika virus inhibitors (AID 1347160). Also: nearly all actives have a fitted effect of over 55% in size. Also: potency is read from the fitted curve at half-maximal effect. In short, it runs like this: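 Each compound, titrated, sat 15 min with 25 nM linked protease before 1.5 microM Rhodamine110 substrate went in. Fluorescence gain over the next 15 min, in pH 8.0 Tris with Tween 20, gave Hill-fitted curves.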
On the technique in general: qHTS replaces the single test concentration by a dilution series.

The nature of experiment [2]: UWB1.289 Cancer Cell Toxicity qHTS against the NCATS CANVASS Library (AID 1347347). Also: nearly all actives have a fitted effect of over 60% in size. Also: potency is read from the fitted curve at half-maximal effect. As to activity change, negative = cytotoxicity: series mostly up to about 38 µM; % is scaled to controls: 0 for no effect and ±100 for the full control effect. The procedure, abridged:
(§1)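 ATP content after 72 h treatment, detected by CellTiter-Glo luminescence (15min room-temperature development), reflects cell viability. Wells contained 1000 cells and received compounds at 11 concentrations.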

Experiment [3] is described as follows: OV-SAHO Cancer Cell Toxicity qHTS against the NCATS CANVASS Library (AID 1347348). Also: series mostly up to about 38 µM; % is scaled to controls: 0 for no effect and ±100 for the full control effect; nearly all actives have a fitted effect of over 55% in size. The procedure, abridged: as §1
The nature of experiment [4]: Panc-1005 Cancer Cell Toxicity qHTS against the NCATS CANVASS Library (AID 1347349). Also: series mostly up to about 38 µM; % is scaled to controls: 0 for no effect and ±100 for the full control effect; nearly all actives have a fitted effect of over 60% in size. In short, it runs like this:
as §1

The nature of experiment [5]: A2780 Cisplatin Sensitive Ovarian Cancer Cell Toxicity qHTS against the NCATS CANVASS Library (AID 1347353). Also: nearly all actives have a fitted effect of over 60% in size. Also: potency is read from the fitted curve at half-maximal effect. The procedure, abridged:
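Quantitative HTS format: eleven compound concentrations applied to pre-seeded cells, 72 h incubation at 37 °C, then ATP detection by luminescence.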

A short description of experiment [6]: UWB1.289-WTBRCA1 Cancer Cell Toxicity qHTS against the NCATS CANVASS Library (AID 1347354). In short, it runs like this:
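Using an ATP-based luminescent reagent after three days of treatment, toxicity is scored across an eleven-concentration range in wells holding 1000 cells each.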

The nature of experiment [7]: HEK293 18hr Apoptosis Induction qHTS against the NCATS CANVASS Library (AID 1347357). Also: 0% is about no effect. The procedure, abridged: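 HEK293 cells (500/well, DMEM + 10% FBS) treated with an 11-point series for 18 h at 37 degrees C. Caspase-3/7 activity read by Caspase-Glo luminescence after 15 min at room temperature.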
The nature of experiment [8]: KB-8-5-11 Cancer Cell Toxicity qHTS against the NCATS CANVASS Library (AID 1347364). Also: nearly all actives have a fitted effect of over 75% in size. In short, it runs like this:
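Luminescent ATP signal (CellTiter-Glo, 10 min at room temperature) measured cell survival of KB-8-5-11 after 72 hr compound treatment. For confirmation, the cells were also grown with 1uM tariquidar.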

The nature of experiment [9]: SDT Cancer Cell Toxicity qHTS against the NCATS CANVASS Library (AID 1347365). Also: nearly all actives have a fitted effect of over 60% in size. Also: potency is read from the fitted curve at half-maximal effect.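 As to activity change, negative = cytotoxicity: SDT canine glioma cells 500 per well in 1536 well plates; series mostly up to about 46 µM; % is scaled to controls: 0 for no effect and ±100 for the full control effect.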 In short, it runs like this: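 Canine SDT glioma cell toxicity was scored by ATP-dependent luminescence after a 72 hr incubation with an 11-point compound series.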
Experiment [10] is described as follows: G06 Cancer Cell Toxicity qHTS against the NCATS CANVASS Library (AID 1347368). Also: nearly all actives have a fitted effect of over 60% in size. Also: potency is read from the fitted curve at half-maximal effect. As to activity change, negative = cytotoxic: series mostly up to about 46 µM; % is scaled to controls: 0 for no effect and ±100 for the full control effect. In short, it runs like this:
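Quantitative HTS in G06 cells (dog glioma): 72 hr treatment, 11 concentrations, then ATP-based luminescent viability readout; bortezomib 0.1 nM–4.6 uM final as reference.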

A short description of experiment [11]: qHTS for ATAD5 Antagonist screened against the NCATS CANVASS Library (AID 1347370).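 Also: HEK293T cells carrying an ATAD5 luciferase reporter co-treated with 10 µM 5-fluorouridine; series mostly up to about 46 µM; % is scaled to controls: 0 for no effect and ±100 for the full control effect; nearly all actives have a fitted effect of over 65% in size.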 The procedure, abridged: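 HEK293T-ATAD5 luc reporter, 2000 cells/well; 5hr attach; cpd + 10 uM 5-FUrd; 16hr 37C, 5% CO2. Readouts: CellTiter-Fluor fluorescence (1hr), then Amplite luciferase luminescence (30min RT).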
Experiment [12] is described as follows: qHTS for Hypoxia signaling pathway (HIF-1) antagonists against the NCATS CANVASS Library (AID 1347374). In short, it runs like this: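 Beta-lactamase reporter under HRE control in ME-180 cells; CoCl2 stimulus (60 uM solution as added), compounds 11-pt qHTS, 17 h 37C. CCF4 dye 2 h RT, 460/530 nm emission. CellTiter-Glo viability in same wells.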
The nature of experiment [13]: qHTS for Hypoxia signaling pathway (HIF-1) agonists against the NCATS CANVASS Library (AID 1347375). Also: 0% is about no effect. In short, it runs like this:
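An HRE-beta-lactamase ME-180 line is exposed for 17 h to an 11-point compound series, then read by CCF4-AM FRET. Cytotoxicity is measured in parallel in the same wells with CellTiter-Glo, and autofluorescence is checked separately.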

Experiment [14] can be described thus: Cytotoxicity qHTS for assessment of Hepg2 cells membrane integrity screened against the NCATS CANVASS Library (AID 1347387). In short, it runs like this:
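Membrane damage in HepG2 monolayers was estimated from released LDH, measured with CytoTox-ONE (ex 560/em 590 nm), after 5 hr treatment across 0.59 nM - 46 uM final.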

The nature of experiment [15]: qHTS for activators of Nrf2/ARE signaling pathway screened against the NCATS CANVASS Library (AID 1347391). Also: 0% is about no effect; nearly all actives have a fitted effect of over 60% in size. In short, it runs like this: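 Activation of Nrf2/ARE was scored in ARE-bla HepG2 cells after 16 h compound exposure using CCF4 beta-lactamase fluorescence ratio readings.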
Experiment [16] in a line: qHTS for activators of dead-cell proteases activity screened against the NCATS CANVASS Library (AID 1347392).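 Also: luminescence from protease leaking out of membrane-damaged cells cleaving impermeant substrate; 0% is about no effect; rising signal means more cytotoxicity.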 The procedure, abridged: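 HepG2, 2000 cells/well, 18 h attach; cpd 11-pt, 5 h 37C 5% CO2; CytoTox-Glo (AAF-aminoluciferin) 15 min RT; luminescence read.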
Experiment [17] is described as follows: Vero-766 cells viability qHTS against the NCATS CANVASS Library: Counterscreen for Zika virus inhibition assay (AID 1347394). In short, it runs like this: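 Vero 766 cells (1000/well), without Zika virus, were exposed to compounds for 72 h at 37C. Viability was measured by CellTiter Glo luminescence. Media-only wells served as 100% inhibition.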
A short description of experiment [18]: qHTS for inhibitors of Wild type Zika virus screened against the NCATS CANVASS Library (AID 1347396).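 Also: ATP luminescence of surviving cells so rescue from viral cell killing; series mostly up to about 46 µM; % is scaled to controls: 0 for no effect and ±100 for the full control effect.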 In short, it runs like this: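 Vero 766 (African green monkey) cells, 1000 per well, attached overnight, then compounds were added in an 11-point series before wild-type Zika virus infection. After 72 h at 37C, cell viability was read as CellTiter Glo luminescence.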

Experiment [19] relates to NAD(P)H diaphorase (Clostridium kluyveri). The experiment can be described thus: Diaphorse counterscreen qHTS: Assay Interference Panel against the NCATS CANVASS Library (AID 1347362). Also: 0% is about no effect. The procedure, abridged:
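Clostridium kluyveri diaphorase in PBS + 0.01% Tween-20 preincubated 15 min with compounds. Resazurin and NADH then added for 5 min at room temperature in the dark; resorufin fluorescence read (ex 525, em 598).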
A general note: The purpose of a counterscreen is to sort out artefacts and off-target activity.

Experiment [20] in a line: Redox Reaction Profiling qHTS: Assay Interference Panel against the NCATS CANVASS Library (AID 1347401). Also: potency is read from the fitted curve at half-maximal effect.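 As to activation (redox signal): 100% = activation by 2 µM chloranil control.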 In short, it runs like this:
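Fluorescence read-out (525 nm excitation, 598 nm emission) at time zero and after 15 min in the dark tracked resorufin formation. Mix: 5 uM resazurin, 200 uM DTT, HEPES pH 7.3 buffer with NaCl.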

Regarding `C=C1C[C@@]23C=CC(=O)[C@@](C)(CCC(=O)Nc4c(O)ccc(C(=O)O)c4O)C2C[C@@H]1C(O)C3` (some centres undefined), the Potency in [1] is 44 µM (active). Moreover, the Potency result in experiment [2], in experiment [3], in [4], in experiment [5], in experiment [6] and in [7] was “inactive” in each case. In addition, the Potency entry in [8], in [9], in experiment [10], in [11], in [12] and in experiment [13] was “inactive” in each case. Also, the Potency entry in experiment [15], in [16], in [17] and in [18] was “inactive” throughout. The compound was classed as inactive in experiment [14].
For the compound `COc1ccc2oc3c(OC)c(OC)c(OC)c(OC)c3c(=O)c2c1`, the Potency result in experiment [1] was “inactive”. In addition, the activity change, negative = cytotoxicity in experiment [2] is -4.07% [at 7.64 µM]; in experiment [4], -8.03% [at 7.64 µM]; in experiment [6], 9.39% [at 7.64 µM]; in experiment [9], -18.8% [at 9.19 µM]. Also, in experiment [5], the outcome is “inactive [at 9.19 µM]”. Also, the activity change, negative = inhibition in experiment [19] was -18.3% [at 11.5 µM]; in experiment [11], -20.5% [at 9.19 µM]; in experiment [12], 0.76% [at 7.64 µM]. In addition, the activity change, negative = cytotoxic in experiment [10] was -19.7% [at 9.19 µM]; in experiment [17] it was -1.29% [at 9.19 µM]. In addition, the activation in [13] is 1.59% [at 7.64 µM]; in experiment [15], 5.78% [at 9.19 µM]. For the same compound, the cytotoxicity (LDH release) in experiment [14] is -0.617 [at 9.19 µM]. The activation (cytotoxicity) in experiment [16] is -1.14% [at 9.19 µM]. The activity change, negative = antiviral in experiment [18] was -12.7% [at 9.14 µM]. For the same compound, the activation (redox signal) in experiment [20] is -9.99% [at 11.4 µM].
As to `C[C@@]12CCC[C@@](C)(C(=O)O)[C@H]1CC[C@]13C[C@H]4C[C@H](O[C@@]4(C)C1)[C@H]32`, the values for the Potency in experiment [1] and in [2] were 3.92 µM (active) and 7.47 µM (active), respectively. In addition, the Potency entry in experiment [4], in experiment [5], in [19], in experiment [8], in experiment [9] and in experiment [10] was “inactive” in each case. The Potency result in experiment [11], in experiment [12], in experiment [13], in experiment [15], in [18] and in experiment [20] was “inactive” in each case. The compound was called inactive in experiment [14].
Consider `C[C@@H]1C[C@H]2C[C@]3(CCCCN3C)[C@@H]3C[C@H]2[C@H](C1)N(C)C3`, for which the Potency entry in [1], in experiment [2], in experiment [4], in experiment [5], in experiment [6] and in experiment [7] was “inactive” in each case. Moreover, the Potency entry in experiment [19], in experiment [8], in [9], in [11], in [12] and in [13] was “inactive” in each case. Also, the Potency result in [16], in [18] and in experiment [20] was “inactive” throughout. Besides, the Potency in experiment [10] was 18.7 µM (active). Besides, the result in [14] was inactive.
For the compound `COC1C(O)C(OC(N)=O)C(Oc2ccc3c(O)c(NC(=O)c4ccc(O)c(CC=C(C)C)c4)c(=O)oc3c2C)OC1(C)C` (centres undefined), the Potency in [1] is 44 µM (active). Moreover, the Potency result in experiment [2], in experiment [4], in [5], in experiment [6], in [7] and in experiment [19] was “inactive” each time. In addition, the Potency entry in [8], in experiment [9], in experiment [10], in experiment [11], in [12] and in experiment [13] was “inactive” in each case. Besides, the Potency result in [15], in experiment [17], in [18] and in experiment [20] was “inactive” each time. In experiment [14], the compound was called inactive.
Turning to `CC(C)(Br)[C@@H](Cl)C[C@H](Br)[C@](C)(Cl)/C=C/Br`, the Potency was 34.9 µM (active) in experiment [1]; 18.8 µM (active) in [2]; 2.35 µM (active) in [5]; 18.7 µM (active) in experiment [9]; 13.2 µM (active) in experiment [10]; 30.4 µM (active) in [20]. In addition, the Potency result in experiment [6], in experiment [7], in [19], in experiment [11], in experiment [13] and in experiment [17] was “inactive” in each case. The Potency result in experiment [18] was “inactive”. For the same compound, the outcome in experiment [14] was inactive.
